Among the test systems are DU-145 prostate; K-562 leukemia; MALME-3M melanoma; MDA-MB-231 breast; RXF 393 renal; SF-268 CNS; SF-295 CNS; SF-539 CNS; UACC-257 melanoma; HCT-15 colon; HT29 colon; SNB-75 CNS; SNB-19 CNS; U251 CNS; PC-3 prostate; SK-MEL-5 melanoma; UACC-62 melanoma; LOX IMVI melanoma; SK-MEL-28 melanoma; M14 melanoma.
Common to all, as to experiment: NCI-60 one-dose screen, 48 h (100 = growth as untreated, 0 = no growth, -100 = all killed)
Holding throughout (conditions): 10 µM unless noted

About 83,000 compounds went through this panel and 20% of them were active in at least one assay; those are over-represented in the sample as a whole.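 Cell lines were cultured in 96-well plates, exposed to a single compound concentration, and assessed for percent growth 48 hours later.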 A number with no mark means an inactive call. Active and inactive are the calls of the source. The calls were made as follows: active = growth percent below 10; inactive = the rest.

For the compound `C#C[C@]1(O)CC[C@H]2[C@@H]3CC=C4c5sc(N=C(N)N)nc5CC[C@]4(C)[C@H]3CC[C@@]21C`, the growth was 8.62% (active) in the test with DU-145 prostate; -21.1% (active) with K-562 leukemia; -76.2% (active) with MALME-3M melanoma; -45.4% (active) in the test with MDA-MB-231 breast; -56.6% (active) with RXF 393 renal; -15% (active) in the test with SF-268 CNS. For the same compound, the growth with SF-295 CNS is -56.2% (active); in the test with SF-539 CNS it was -81.3% (active); with UACC-257 melanoma, -44.8% (active); in the test with HCT-15 colon, -60.8% (active); in the test on HT29 colon it was -0.997% (active); with SNB-75 CNS, -60.5% (active). Besides, the growth in the test on SNB-19 CNS is 18.9%; with U251 CNS it was -14.9% (active); in the test with PC-3 prostate, 0.258% (active); in the test on SK-MEL-5 melanoma, -94.9% (active); with UACC-62 melanoma, -51.7% (active); in the test with LOX IMVI melanoma, -64.4% (active). Moreover, the growth in the test with SK-MEL-28 melanoma is -68.8% (active).
As for `CCNCCNc1cc(-c2ccc(C(F)(F)F)cc2)c(C#N)c2nc3cc(Cl)c(Cl)cc3n12`, the growth in the test on DU-145 prostate is -93% (active); with K-562 leukemia it was -63.7% (active); in the test on MALME-3M melanoma, -77.9% (active); in the test with MDA-MB-231 breast it was -73.2% (active); in the test with RXF 393 renal, -96.3% (active); in the test with SF-268 CNS it was -76.3% (active). In addition, the growth in the test on SF-295 CNS is -91.2% (active); in the test with SF-539 CNS it was -92.9% (active); in the test with UACC-257 melanoma, -85.4% (active); in the test with M14 melanoma, -81.5% (active); with HCT-15 colon it was -80.1% (active); in the test with SNB-75 CNS, -93.7% (active). Besides, the growth with SNB-19 CNS was -62.7% (active); with U251 CNS, -94% (active); in the test with PC-3 prostate, -88.4% (active); with SK-MEL-5 melanoma it was -98.9% (active); in the test on UACC-62 melanoma, -63.3% (active); in the test with LOX IMVI melanoma, -74% (active). In the test with SK-MEL-28 melanoma, the growth is -96.5% (active).
In the case of `Cc1ccc(S(=O)(=O)NN/C(N)=N\S(=O)(=O)c2cc(C)c(Cl)cc2SCc2ccccc2)cc1`, the growth in the test on DU-145 prostate is 115%; in the test with K-562 leukemia, 57.8%; in the test with MALME-3M melanoma it was 76.1%; in the test with MDA-MB-231 breast, 92.5%; in the test with RXF 393 renal it was 8.06% (active); in the test on SF-268 CNS, 102%. Moreover, the growth was 95% with SF-295 CNS; 73.9% in the test with SF-539 CNS; 97.3% with UACC-257 melanoma; 109% with HCT-15 colon; 107% with HT29 colon; 68.3% with SNB-75 CNS. In addition, the growth was 86.9% in the test on SNB-19 CNS; 83.9% with U251 CNS; 71.6% with PC-3 prostate; 104% in the test with SK-MEL-5 melanoma; 84.3% in the test on UACC-62 melanoma; 92% in the test with LOX IMVI melanoma. Further, in the test on SK-MEL-28 melanoma, the growth is 94.3%.
Consider `Cc1c(C(=O)O[C@H]2[C@@H]3[C@H](C)CC[C@H]3[C@]3(C)O[C@@]2(C2CCCCC2)C[C@H]3OC(=O)CO)ccc2ccccc12`, for which the growth is 58.7% in the test with DU-145 prostate; 7.53% (active) with K-562 leukemia; 42.3% with MALME-3M melanoma; 33.2% in the test on MDA-MB-231 breast; -31.7% (active) with RXF 393 renal; 16% in the test with SF-268 CNS. Moreover, the growth in the test on SF-295 CNS is 36.8%; in the test with SF-539 CNS it was 65.6%; in the test on UACC-257 melanoma it was 39.8%; in the test on M14 melanoma it was 36.2%; in the test with HCT-15 colon, 14.2%; with SNB-75 CNS, 82.6%. Further, the growth with SNB-19 CNS was 60.8%; in the test with U251 CNS it was 4.41% (active); with PC-3 prostate, 9.25% (active); in the test with SK-MEL-5 melanoma, 68.6%; in the test on UACC-62 melanoma it was 61.3%; in the test with SK-MEL-28 melanoma it was 59.7%.
For the compound `COc1ccc(C2CC(c3ccccc3)=NN2c2nc(C)c(C(C)=O)s2)cc1` (stereo not given), the growth is 102% in the test on DU-145 prostate; 95% in the test with K-562 leukemia; 95.2% with MALME-3M melanoma; 96.6% with MDA-MB-231 breast; 94.1% with RXF 393 renal; 91.3% with SF-268 CNS. The growth in the test on SF-295 CNS is 99%; in the test on SF-539 CNS it was 94.3%; in the test on UACC-257 melanoma, 102%; with M14 melanoma, 97.3%; in the test with HCT-15 colon, 98.7%; with SNB-75 CNS it was 90.2%. Further, the growth was 99.3% in the test on SNB-19 CNS; 100% with U251 CNS; 97% in the test with PC-3 prostate; 103% with SK-MEL-5 melanoma; 91.5% in the test on UACC-62 melanoma; 94.6% in the test with LOX IMVI melanoma. The growth in the test with SK-MEL-28 melanoma is 112%.
On to `CC(=O)Nc1ccc2c(c1)Cc1c(F)cccc1-2`, for which the growth in the test on DU-145 prostate was 102%; in the test on K-562 leukemia it was 120%; in the test on MALME-3M melanoma, 130%; with MDA-MB-231 breast it was 101%; with RXF 393 renal, 99%; with SF-268 CNS, 83.7%. In addition, the growth in the test with SF-295 CNS is 109%; with SF-539 CNS it was 99.4%; in the test with UACC-257 melanoma, 110%; in the test on M14 melanoma, 119%; in the test with HCT-15 colon, 108%; in the test with SNB-75 CNS it was 73.7%. Also, the growth in the test with SNB-19 CNS was 107%; with U251 CNS, 107%; in the test with PC-3 prostate, 88.4%; in the test on UACC-62 melanoma it was 98.9%; with LOX IMVI melanoma, 103%; in the test on SK-MEL-28 melanoma, 117%.
`Cn1cc(Nc2nccc(-c3ccc(N4CCCC4)c(C#N)c3)n2)cn1`: the growth in the test with DU-145 prostate is 55.7%; in the test with K-562 leukemia, 9.73% (active); in the test on MALME-3M melanoma it was 54.4%; in the test on MDA-MB-231 breast, 63.9%; in the test with RXF 393 renal, 43.9%; with SF-268 CNS it was 45.9%. Further, the growth was 71.3% in the test on SF-295 CNS; 43.8% with SF-539 CNS; 69.6% in the test with UACC-257 melanoma; 17.2% in the test on M14 melanoma; 21.3% in the test with HCT-15 colon; 24.5% with SNB-75 CNS. Moreover, the growth is 62.3% with SNB-19 CNS; 35.8% in the test with U251 CNS; 43% with PC-3 prostate; 38.8% in the test with SK-MEL-5 melanoma; 28.8% in the test with UACC-62 melanoma; 32.6% in the test with LOX IMVI melanoma. In the test on SK-MEL-28 melanoma, the growth was 64%.
In the case of `COc1cc(C2CC(c3ccc(Nc4nc(Nc5ccc(F)cc5)nc(Nc5ccc(Cl)cc5)n4)cc3)=NN2C(C)=O)cc(OC)c1OC` (stereo not given), the growth is 110% with DU-145 prostate; 44.2% with K-562 leukemia; 67.9% with MALME-3M melanoma; 77.8% with MDA-MB-231 breast; 71.5% with RXF 393 renal; 90.4% in the test on SF-268 CNS. Also, the growth was 339% in the test with SF-295 CNS; 84.6% with SF-539 CNS; 122% with UACC-257 melanoma; 65.7% with HCT-15 colon; 46.3% in the test with HT29 colon; 54.7% in the test on SNB-75 CNS. The growth with SNB-19 CNS is 74.5%; with U251 CNS, 62.6%; in the test with PC-3 prostate, 32.6%; in the test on SK-MEL-5 melanoma, 60.1%; in the test on UACC-62 melanoma it was 62%; in the test with LOX IMVI melanoma, 82.8%. Further, the growth in the test with SK-MEL-28 melanoma was 88.7%.

For the origin of these results see PubChem BioAssay (NCI).
